“And” between values parts separate entries of the source, which are not always exact repeats. Equal values may be shown once. Results filed as inconclusive are left out. The source made the active and inactive calls. Calls follow the shape of the dose curve; as a rule, active = well fitted curve in the direction sought with a large enough effect; inconclusive = small, poorly fitted or top-dose-only effect, or another doubt; inactive = no such curve, though single readings can be large; an effect the other way counts as inactive or inconclusive.

A short description of experiment [1]: Cell Viability - LYMP2-023 (AID 975). Also: nearly all actives have a fitted effect of over 55% in size. Also: potency is read from the fitted curve at half-maximal effect. The method, boiled down:
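2500 cells/well, 5 hr 37 C; cpd 24 hr 37 C; CellTiter-Glo, 30 min RT; luminescence. qHTS conc-response, Hill fit -> AC50. Pos ctrl tetraoctylammonium bromide.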

A short description of experiment [2]: Cell Viability - LYMP2-002 (AID 977).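 Also: compound exposure lasted 24 h at 37 °C.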 Also: potency is read from the fitted curve at half-maximal effect. In a few lines:
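Cytotoxicity is scored as concentration-dependent loss of cellular ATP in a human lymphoblastoid line after 24 hr compound treatment at 37 C. AC50 is obtained by modelling concentration-response data with the Hill equation.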

Experiment [3] can be described thus: Cell Viability - LYMP2-006 (AID 978). Also: nearly all actives have a fitted effect of over 60% in size. Also: potency is read from the fitted curve at half-maximal effect. In a few lines:
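In this cytotoxicity screen, the human lymphoblastoid line grew in complete medium with test compounds for 24 hr at 37 C. Cellular ATP served as the viability signal.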

The nature of experiment [4]: Cell Viability - LYMP2-007 (AID 979).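 Also: cells exposed to compound for 24 h before reading; nearly all actives have a fitted effect of over 60% in size.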 Also: potency is read from the fitted curve at half-maximal effect. The method, boiled down: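 Luminescent ATP signal (CellTiter-Glo) serves as the viability read-out after 24 hr compound treatment of lymphoblastoid cells in complete medium at 37 C. Concentration-response data were fitted to the Hill equation to give AC50 values.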
Experiment [5] in a line: Cell Viability - LYMP2-008 (AID 980). Also: nearly all actives have a fitted effect of over 60% in size. Also: potency is read from the fitted curve at half-maximal effect. The method, boiled down:
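qHTS, human lymphoblastoid line, 2500 cells/well; 5 hr preincubation, 24 hr compound, 37 C. CellTiter-Glo ATP luminescence. AC50 via Hill equation. Tetraoctylammonium bromide positive control.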

Experiment [6] in a line: Cell Viability - LYMP2-010 (AID 981). Also: nearly all actives have a fitted effect of over 55% in size. Also: potency is read from the fitted curve at half-maximal effect. In a few lines: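 Luminescent ATP signal (CellTiter-Glo) served as the viability read-out. Cells of the human lymphoblastoid line were treated with compound over a concentration range for 24 hours at 37 C, and AC50 values came from Hill-equation modeling.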
The nature of experiment [7]: Cell Viability - LYMP2-012 (AID 982).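 Also: cellular ATP by luciferase luminescence where a drop means cytotoxicity; cells exposed to compound for one day before reading; nearly all actives have a fitted effect of over 55% in size.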 Also: potency is read from the fitted curve at half-maximal effect.
The nature of experiment [8]: Cell Viability - LYMP2-016 (AID 984). Also: nearly all actives have a fitted effect of over 55% in size. Also: potency is read from the fitted curve at half-maximal effect. In a few lines: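 Concentration-dependent ATP depletion measured in LYMP2-016 lymphoblastoid cells, 24 h, 37 C; luciferase-based luminescent detection; Hill-equation AC50.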
Experiment [9] is described as follows: Cell Viability - LYMP2-018 (AID 985).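 Also: compound exposure lasted 24 hr at 37 °C; nearly all actives have a fitted effect of over 50% in size.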 Also: potency is read from the fitted curve at half-maximal effect. In a few lines: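 Luminescent ATP signal (CellTiter-Glo, read after 30 min at room temperature) reports viable cells after 24 hr compound treatment at 37 C. Concentration-response data were fitted to the standard Hill equation for AC50.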
Experiment [10] in a line: Cell Viability - LYMP2-020 (AID 986). Also: nearly all actives have a fitted effect of over 55% in size. Also: potency is read from the fitted curve at half-maximal effect. The method, boiled down: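 Luminescent ATP signal (CellTiter-Glo, 30 min at room temperature) is the read-out after 24 h compound treatment of lymphoblastoid cells at 37 C. AC50 values come from Hill-equation fits across concentrations.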
Experiment [11] in a line: Cell Viability - LYMP2-024 (AID 988). Also: nearly all actives have a fitted effect of over 60% in size. Also: potency is read from the fitted curve at half-maximal effect. In a few lines:
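Steps: seed 2500 cells/well, 5 hr 37 C; add compound, 24 hr 37 C; add CellTiter-Glo, 30 min room temperature; read luminescence. AC50 derived by Hill modelling of concentration-dependent ATP loss.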

Experiment [12] can be described thus: Cell Viability - LYMP2-026 (AID 989). Also: nearly all actives have a fitted effect of over 50% in size. Also: potency is read from the fitted curve at half-maximal effect. The method, boiled down:
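Luminescent ATP signal (CellTiter-Glo, 30 min room temperature) measures viable lymphoblastoid cells after 24 hr compound treatment at 37 C. Decreased ATP reflects acute toxicity; AC50 values come from Hill-equation modeling.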

Experiment [13] can be described thus: Cell Viability - LYMP1-002 - Assay at 24 hr (AID 993). Also: potency is read from the fitted curve at half-maximal effect. In a few lines: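 Cells plated 2500/well, 5 hr 37 C; compounds added, 24 hr 37 C; CellTiter-Glo added, 30 min RT; luminescence read. Tetraoctylammonium bromide positive control. Hill-equation AC50.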
Experiment [14] in a line: Cell Viability - LYMP1-002 - Assay at 40 hr (AID 994). Also: nearly all actives have a fitted effect of over 60% in size. Also: potency is read from the fitted curve at half-maximal effect. In a few lines:
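Luminescent ATP signal served as the viability readout, with decreases taken as toxicity. Cells were treated with compounds across a concentration range for 40 hours at 37 C, and AC50 values came from standard Hill modeling.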

Experiment [15] can be described thus: Cell Viability - LYMP2-025 (AID 976). Also: potency is read from the fitted curve at half-maximal effect. The method, boiled down:
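Seed 2500 LYMP2-025 cells/well; 5 hr at 37 C; add compound; 24 hr at 37 C; add CellTiter-Glo; 30 min RT; read luminescence. AC50 from Hill-modelled concentration-response.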

For experiment [16], the target named is Alpha-galactosidase A (Homo sapiens) (UniProt P06280). Nature of the experiment: Counterscreen for Glucocerebrosidase Inhibitors: qHTS Assay for Human alpha-Galactosidase at pH 4.5 (AID 992). The method, boiled down: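 Concentration-response curves (0.7 nM to 77 uM final) were modeled with the Hill equation to give AC50. Reactions: 2 nM enzyme, 80 uM fluorogenic alpha-galactoside, pH 4.5 citric acid buffer, 20 min, room temperature.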
Sequence of Alpha-galactosidase A (Homo sapiens) (P06280 whole entry, looked up): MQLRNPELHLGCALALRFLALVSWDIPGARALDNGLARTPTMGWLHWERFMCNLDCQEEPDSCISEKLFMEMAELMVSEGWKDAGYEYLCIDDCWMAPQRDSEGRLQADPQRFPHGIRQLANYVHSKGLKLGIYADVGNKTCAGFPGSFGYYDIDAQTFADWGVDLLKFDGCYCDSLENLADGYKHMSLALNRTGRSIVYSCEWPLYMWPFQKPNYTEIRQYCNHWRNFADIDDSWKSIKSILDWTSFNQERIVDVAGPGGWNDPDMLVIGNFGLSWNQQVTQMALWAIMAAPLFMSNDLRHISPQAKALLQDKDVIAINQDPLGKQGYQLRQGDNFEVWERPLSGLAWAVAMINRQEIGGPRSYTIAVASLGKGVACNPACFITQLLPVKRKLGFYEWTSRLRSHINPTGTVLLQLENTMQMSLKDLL
Background: Counterscreens check selectivity or assay interference.

The target in experiment [17] is alpha-glucosidase (Oryza sativa, rice) (UniProt Q653V4). The experiment can be described thus: Counterscreen for Glucocerebrosidase Inhibitors: qHTS Assay for Rice alpha-Glucosidase at pH 5.0 (AID 997). In a few lines:
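Rice alpha-glucosidase (4 nM final) with 400 uM 4-methylumbelliferyl-alpha-D-glucopyranoside in citrate buffer pH 5.0, 20 min at room temperature, stopped at pH 10; fluorescence 365/440 nm, compounds 0.7 nM–77 uM, AC50 from Hill fits.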

Experiment [18] has as its target Alpha-galactosidase (Coffea arabica) (UniProt Q42656). Nature of the experiment: Counterscreen for Glucocerebrosidase Inhibitors: qHTS Assay for Coffee Bean alpha-Galactosidase at pH 5.9 (AID 998). The method, boiled down: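 Compounds were titrated from 0.7 nM to 77 uM against green coffee bean alpha-galactosidase (2 nM) using 80 uM fluorogenic 4-methylumbelliferyl substrate. After 20 min at room temperature, reactions were stopped at pH 10 and read by fluorescence.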

Sequence of Alpha-galactosidase (Coffea arabica) (Q42656 whole entry, looked up): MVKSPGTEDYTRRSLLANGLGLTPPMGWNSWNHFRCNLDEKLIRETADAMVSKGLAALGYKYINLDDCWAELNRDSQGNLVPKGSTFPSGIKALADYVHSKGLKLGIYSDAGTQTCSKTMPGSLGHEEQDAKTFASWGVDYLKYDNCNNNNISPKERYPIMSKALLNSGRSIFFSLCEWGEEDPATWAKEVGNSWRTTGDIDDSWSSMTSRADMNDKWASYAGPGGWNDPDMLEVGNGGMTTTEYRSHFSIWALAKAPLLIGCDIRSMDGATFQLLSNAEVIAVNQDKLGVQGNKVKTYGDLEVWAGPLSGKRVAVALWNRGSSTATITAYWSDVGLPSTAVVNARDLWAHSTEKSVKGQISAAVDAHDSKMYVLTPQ

On to `O=C1C2CC=CCC2C(=O)N1SC(Cl)(Cl)Cl` (configuration not stated), for which the Potency in [1] was 3.98 µM (active) and 7.94 µM (active); in experiment [2], 6.31 µM (active) and 10 µM (active); in experiment [3], 7.94 µM (active) and 10 µM (active); in experiment [4] it was 7.94 µM (active) and 5.01 µM (active); in experiment [5], 12.6 µM (active) and 10 µM (active); in experiment [6], 2.51 µM (active) and 3.16 µM (active). Moreover, the Potency in experiment [7] was 2.51 µM (active) and 5.01 µM (active); in experiment [8], 5.01 µM (active) and 7.94 µM (active); in experiment [9], 3.98 µM (active) and 7.94 µM (active); in [10], 3.16 µM (active) and 5.01 µM (active); in experiment [11], 1.58 µM (active) and 3.16 µM (active); in experiment [12], 3.98 µM (active) and 6.31 µM (active). Further, the figures for the Potency in experiment [13] and in [14] were 7.94 µM (active) and 15.8 µM (active), respectively.

As to `O=C/C=C/c1ccccc1`, the Potency entry in experiment [1], in [15], in [2], in experiment [3], in experiment [4] and in experiment [5] was “inactive” each time. In addition, the Potency result in experiment [6], in experiment [7], in experiment [8], in [9], in [10] and in experiment [11] was “inactive” each time. In addition, the Potency result in [12], in [13] and in experiment [14] was “inactive” each time.

`CCCN1CCc2cc(O)cc3c2[C@H]1Cc1ccc(O)c(O)c1-3`: the compound was classed as inactive in experiment [16], in experiment [17] and in experiment [18].

As for `CC(C)CCON=O`, the Potency entry in [1], in [15], in [2], in experiment [3], in [4] and in experiment [5] was “inactive” in each case. Besides, the Potency result in [6], in [7], in experiment [8], in experiment [9], in experiment [10] and in experiment [11] was “inactive” each time. Also, the Potency entry in experiment [12], in [13] and in [14] was “inactive” in each case.

On to `O=Cc1ccco1`, for which the Potency entry in experiment [1], in [15], in experiment [2], in experiment [3], in [4] and in [5] was “inactive” in each case. The Potency entry in experiment [6], in experiment [7], in experiment [8], in experiment [9], in experiment [10] and in [11] was “inactive” each time. Besides, the Potency entry in experiment [12], in experiment [13] and in experiment [14] was “inactive” each time.

Turning to `C[C@H]1CCC[C@H](O)CCCCCc2cc(O)cc(O)c2C(=O)O1`, the Potency result in experiment [1], in experiment [15], in experiment [2], in experiment [3], in [4] and in experiment [5] was “inactive” in each case. The Potency result in experiment [6], in experiment [7], in experiment [8], in experiment [9], in experiment [10] and in [11] was “inactive” throughout. Further, the Potency entry in experiment [12], in [13] and in [14] was “inactive” in each case.

For the compound `CCCCCCCCOC(=O)c1ccccc1C(=O)OCCCCCCCC`, the Potency result in experiment [1], in experiment [15], in [2], in experiment [3], in experiment [4] and in experiment [5] was “inactive” throughout. Besides, the Potency result in experiment [6], in [7], in [8], in experiment [9], in experiment [10] and in experiment [11] was “inactive” each time. Further, the Potency result in [12], in [13] and in experiment [14] was “inactive” in each case.

Consider `CC(C)(C)c1cc(O)ccc1O`, for which the Potency entry in experiment [1], in experiment [15], in experiment [2], in experiment [4], in [5] and in experiment [12] was “inactive” in each case. Further, the Potency entry in [13] and in experiment [14] was “inactive” each time. For the same compound, the Potency in experiment [6] is 50.1 µM (active); in experiment [7], 50.1 µM (active); in [9], 50.1 µM (active); in experiment [10], 50.1 µM (active); in experiment [11] it was 31.6 µM (active).

With `C[C@H]1CC[C@@H]2[C@@H](C)[C@H]3[C@H](C[C@H]4[C@@H]5CC=C6CC(O[C@@H]7O[C@H](CO)[C@H](O)[C@H](O[C@@H]8O[C@H](CO)[C@@H](O)[C@H](O)[C@H]8O)[C@H]7O[C@H]7O[C@@H](C)[C@H](O)[C@@H](O)[C@H]7O)CC[C@]6(C)[C@H]5CC[C@]34C)N2C1` (some centres not stated), the Potency in [1] was 39.8 µM (active); in experiment [15], 39.8 µM (active); in experiment [2] it was 50.1 µM (active); in experiment [4] it was 50.1 µM (active); in experiment [5], 50.1 µM (active); in [6] it was 39.8 µM (active). For the same compound, the figures for the Potency in experiment [7], in experiment [13] and in experiment [14] were 31.6 µM (active), 25.1 µM (active) and 39.8 µM (active), respectively. Also, the Potency entry in experiment [12] was “inactive”.

`Cc1c2ccncc2c(C)c2c1[nH]c1ccccc12`: the outcome in experiment [16] and in experiment [18] was inactive.

For the compound `NC(=O)CI`, in experiment [16], the compound was called inactive.

With `Oc1cc(Cl)c(Cl)cc1Cl`, the Potency result in [1], in experiment [15], in [2], in experiment [3], in experiment [4] and in experiment [5] was “inactive” each time. Further, the Potency result in experiment [6], in experiment [7], in [8], in experiment [9], in experiment [10] and in experiment [12] was “inactive” in each case. Also, the Potency result in experiment [13] and in experiment [14] was “inactive” each time.
